Compounds without any hit were thinned out: in the full panel of roughly 79,000, 15% have a hit. Calls of active or inactive are those of the source. No stated cut-off is given here; in the data, active means growth inhibition above about 70%; inactive means the rest.
Key:
[1] = NCI Yeast Anticancer Drug Screen. Data for the wt1 strain (AID 149);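 further: 0% = growth of vehicle-treated wt1 cultures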; conditions: S. cerevisiae wt1 strain (SPY 50644) growth inhibition, hits give high values
How it was run: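 Compounds are added to wt1 yeast cultures. Growth is then measured. Inhibition is expressed relative to vehicle-treated controls.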

[2] = NCI Yeast Anticancer Drug Screen. Data for the rad50EPP+ strain (AID 151);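 further: 0% = growth of vehicle-treated control cultures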; conditions: S. cerevisiae rad50 mutant strain, hits give high values
How it was run: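 Measured: growth inhibition of rad50EPP+ yeast. Reference: vehicle-treated controls. Screen uses strains with defined genetic alterations in DNA damage repair or cell cycle control.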

[3] = NCI Yeast Anticancer Drug Screen. Data for the rad50 strain (AID 155);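 further: 0% = growth of vehicle-only cultures of the same strain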; conditions: S. cerevisiae rad50 strain growth inhibition, hits give high values
How it was run: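 Inhibition values express reduced yeast growth in compound-treated cultures relative to vehicle-treated controls.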

[4] = NCI Yeast Anticancer Drug Screen. Data for the mec2-1 strain (AID 157); conditions: S. cerevisiae mec2-1 strain, hits give high values
How it was run: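 Compounds were applied to mec2-1 yeast cells. Their growth was then compared with that of vehicle-treated cultures to give growth inhibition.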

[5] = NCI Yeast Anticancer Drug Screen. Data for the rad14 strain (AID 159);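 further: 0% = growth of vehicle-treated control cultures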; conditions: S. cerevisiae rad14 strain growth inhibition, hits give high values
How it was run: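 A mutant yeast strain defective in DNA damage repair is treated with compound; inhibition of its growth is scored against untreated, vehicle-exposed cultures.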

[6] = NCI Yeast Anticancer Drug Screen. Data for the sgs1 mgt1 strain (AID 161);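 further: 0% = growth of cultures given vehicle only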; conditions: S. cerevisiae sgs1 mgt1 strain, hits give high values
How it was run: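 Percent growth inhibition was derived by comparing compound-exposed mutant yeast with vehicle-exposed cultures. The strain carries alterations in DNA damage repair.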

[7] = NCI Yeast Anticancer Drug Screen. Data for the CLN2oe strain (AID 163);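 further: 0% = growth of vehicle-only control cultures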; conditions: S. cerevisiae CLN2oe strain, hits give high values
How it was run: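 Cells of an engineered yeast line with disturbed cell-cycle regulation are treated with compound. Inhibition of growth is then calculated relative to the vehicle-treated reference.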

[8] = NCI Yeast Anticancer Drug Screen. Data for the cln2 rad14 strain (AID 165);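 further: 0% = growth equal to vehicle treated cultures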; conditions: S. cerevisiae cln2 rad14 strain, hits give high values
How it was run: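 Strain: cln2 rad14 yeast, altered in cell cycle control and DNA damage repair. Read-out: growth inhibition vs vehicle.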

[9] = NCI Yeast Anticancer Drug Screen. Data for the bub3 strain (AID 167); conditions: S. cerevisiae bub3 mutant strain, hits give high values
How it was run: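 Steps: expose the mutant yeast strain to compound; grow alongside vehicle-treated cultures; measure growth; express inhibition against the vehicle cultures.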

[10] = NCI Yeast Anticancer Drug Screen. Data for the wt2 strain (AID 169);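 further: 0% = growth of vehicle-treated yeast cultures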; conditions: S. cerevisiae wt2 strain growth inhibition, hits give high values
How it was run: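 Growth of compound-treated yeast is measured and expressed as inhibition relative to vehicle-only controls.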

[11] = NCI Yeast Anticancer Drug Screen. Data for the mlh1 strain (AID 171);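 further: 0% = growth of vehicle-treated control cultures of the same strain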; conditions: S. cerevisiae mlh1 strain growth inhibition, hits give high values
How it was run: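 Test agents were incubated with yeast bearing a defined DNA damage repair or cell cycle control alteration; values are growth inhibition normalised to vehicle-treated cultures.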

[12] = NCI Yeast Anticancer Drug Screen. Data for the sgs1 strain (AID 173);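 further: 0% = growth of vehicle-only control cultures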; conditions: S. cerevisiae sgs1 mutant, hits give high values
How it was run: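 Strain with an altered DNA repair or cell cycle pathway exposed to compound. Growth then measured. Value = inhibition versus vehicle control.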

[13] = NCI Yeast Anticancer Drug Screen. Data for the mlh1 rad18 strain (AID 175); conditions: S. cerevisiae mlh1 rad18 strain growth inhibition, hits give high values
How it was run: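 A repair-deficient yeast strain is exposed to test compound, and growth is scored relative to vehicle-treated controls.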

[14] = NCI Yeast Anticancer Drug Screen. Data for the rad18 strain (AID 177); conditions: S. cerevisiae rad18 mutant growth inhibition, hits give high values
How it was run: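 DNA-repair-defective yeast; compound treatment; growth inhibition scored against vehicle.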

[15] = NCI Yeast Anticancer Drug Screen. Data for the mgt1 strain (AID 153); conditions: S. cerevisiae mgt1 mutant growth inhibition, hits give high values
How it was run: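 Compounds were applied to mgt1 mutant yeast, and growth was then compared against vehicle-treated control cultures to give percent inhibition.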

[16] = at 5.0 µM (retest, dose inferred, filed as 0.5)
[17] = at 50.0 µM (retest, dose inferred, filed as 5.0)

Measured: growth inhibition

O=[N+]([O-])c1c(/C=N/Nc2ccccc2)oc(-c2ccc3c(c2)OCO3)c1-c1ccc2c(c1)OCO2
inactive: [1]; at 1.2 µM -1% | [1]; at 3.7 µM 0% | [1]; at 11.0 µM -1% | [1]; at 33.0 µM 19% | [1]; at 100.0 µM 62% | [2]; at 1.2 µM -4% | [2]; at 3.7 µM 1% | [2]; at 11.0 µM 11% | [2]; at 33.0 µM 31% | [2]; at 100.0 µM 46% | [3]; at 1.2 µM -1% | [3]; at 3.7 µM 2% | [3]; at 11.0 µM 7% | [3]; at 33.0 µM 56% | [4]; at 1.2 µM 0% | [4]; at 3.7 µM 0% | [4]; [16] 8% | [4]; at 11.0 µM 8% | [4]; at 33.0 µM 37% | [4]; [17] 8% | [5]; at 1.2 µM 0% | [5]; at 3.7 µM -2% | [5]; at 11.0 µM 2% | [5]; at 33.0 µM 20% | [7]; at 1.2 µM -1% | [7]; at 3.7 µM 4% | [7]; at 11.0 µM 9% | [7]; at 33.0 µM 46% | [8]; [16] -17% | [8]; [17] -17% | [9]; at 1.2 µM -9% | [9]; at 3.7 µM -8% | [9]; [16] -21% | [9]; at 11.0 µM 8% | [9]; at 33.0 µM 39% | [9]; [17] -21% | [9]; at 100.0 µM 60% | [10]; at 1.2 µM 0% | [10]; at 3.7 µM 1% | [10]; at 11.0 µM 5% | [10]; at 33.0 µM 44% | [11]; at 1.2 µM -3% | [11]; at 3.7 µM -2% | [11]; at 11.0 µM 3% | [11]; at 33.0 µM 36% | [12]; at 1.2 µM -2% | [12]; at 3.7 µM -2% | [12]; at 11.0 µM 7% | [12]; at 33.0 µM 65% | [13]; [16] 38% | [13]; [17] 38% | [14]; at 1.2 µM -8% | [14]; at 3.7 µM -5% | [14]; at 11.0 µM 8% | [14]; at 33.0 µM 69%
active: [3]; [16] 88% | [3]; [17] 88% | [3]; at 50.0 µM 80.3% | [3]; at 100.0 µM 86% | [4]; at 50.0 µM 88.2% | [4]; at 100.0 µM 81% | [5]; at 100.0 µM 91% | [6]; [16] 87% | [6]; [17] 87% | [6]; at 50.0 µM 83% | [7]; at 100.0 µM 77% | [8]; at 50.0 µM 86.8% | [9]; at 50.0 µM 82.5% | [10]; at 100.0 µM 88% | [11]; at 100.0 µM 73% | [12]; at 100.0 µM 89% | [13]; at 50.0 µM 84.2% | [14]; at 100.0 µM 87%

O=C1c2ccccc2CCC1(Br)Br
active: [1]; at 33.0 µM 99% | [1]; at 100.0 µM 99% | [2]; at 3.7 µM 82% | [2]; at 11.0 µM 97% | [2]; at 33.0 µM 99% | [2]; at 100.0 µM 99% | [15]; at 33.0 µM 99% | [15]; at 100.0 µM 99% | [3]; at 33.0 µM 99% | [3]; [17] 99% | [3]; at 50.0 µM 99.2% | [3]; at 100.0 µM 99% | [4]; at 11.0 µM 76% | [4]; at 33.0 µM 99% | [4]; [17] 100% | [4]; at 50.0 µM 99.3% | [4]; at 100.0 µM 99% | [5]; at 33.0 µM 99% | [5]; at 100.0 µM 99% | [6]; [17] 99% | [6]; at 50.0 µM 99.2% | [7]; at 11.0 µM 93% | [7]; at 33.0 µM 99% | [7]; at 100.0 µM 99% | [8]; [17] 100% | [8]; at 50.0 µM 99.4% | [9]; at 11.0 µM 74% | [9]; at 33.0 µM 99% | [9]; [17] 99% | [9]; at 50.0 µM 99.2% | [9]; at 100.0 µM 99% | [10]; at 33.0 µM 99% | [10]; at 100.0 µM 99% | [11]; at 11.0 µM 72% | [11]; at 33.0 µM 99% | [11]; at 100.0 µM 99% | [12]; at 11.0 µM 76% | [12]; at 33.0 µM 99% | [12]; at 100.0 µM 99% | [13]; [16] 85% | [13]; [17] 99% | [13]; at 50.0 µM 99.3% | [14]; at 11.0 µM 75% | [14]; at 33.0 µM 99% | [14]; at 100.0 µM 99%
inactive: [1]; at 1.2 µM 1% | [1]; at 3.7 µM 11% | [1]; at 11.0 µM 36% | [2]; at 1.2 µM 55% | [15]; at 1.2 µM 2% | [15]; at 3.7 µM 11% | [15]; at 11.0 µM 53% | [3]; at 1.2 µM 11% | [3]; at 3.7 µM 22% | [3]; [16] 50% | [3]; at 11.0 µM 69% | [4]; at 1.2 µM 9% | [4]; at 3.7 µM 21% | [4]; [16] 21% | [5]; at 1.2 µM 7% | [5]; at 3.7 µM 14% | [5]; at 11.0 µM 51% | [6]; [16] 63% | [7]; at 1.2 µM 9% | [7]; at 3.7 µM 13% | [8]; [16] 18% | [9]; at 1.2 µM 1% | [9]; at 3.7 µM 15% | [9]; [16] 61% | [10]; at 1.2 µM 5% | [10]; at 3.7 µM 13% | [10]; at 11.0 µM 62% | [11]; at 1.2 µM 7% | [11]; at 3.7 µM 13% | [12]; at 1.2 µM 13% | [12]; at 3.7 µM 23% | [14]; at 1.2 µM 13% | [14]; at 3.7 µM 23%

Reference: PubChem BioAssay (NCI)
